Most compounds without a hit are left out; they make up all but 7.1% or so of the library.
MARV entry inh – inhibitors of Marburg virus binding or entry into cells; Potency, µM (doses to about 49.2 µM), for the others: at the top dose activity change, negative = inhibition, actives largely listed as inhibitors; AID 720532; 18,000 compounds, 6.5% hits; Marburg virus pseudotype entry/binding inhibition, cell-based
Lassa entry – Lassa virus entry inhibition; Lassa virus pseudotyped entry inhibition, cell-based qHTS; Potency, µM (titrated, usually from 49.2 µM), for inactives: top-dose activity change, negative = inhibition, hits mostly inhibitors; 18,000 compounds, 4.1% hits
An asterisk follows results filed as active; ? = inconclusive; . = no result shown; ! = not active in a repeat; [ ] = dose if it differs, or a comment. The call rests on the fitted dose curve; tested in HEK293 cells. On the % scale 0 is the no-effect control and ±100 the full control effect; potency means the concentration at half of the fitted maximal effect.

SMILES	MARV entry inh	Lassa entry
COc1ccccc1N1CCNCC1	-7.7%	1.3%
CCOC(=O)CCN1C(=O)[C@@H]2[C@H]3[C@H](O)[C@H](O)CC(=NNC(=O)OCc4ccc(OC)cc4)[C@@H]3CC[C@H]2C1=O	11.9%[8.59 µM]	?
COc1cc2c(N3CCN(C(=O)Nc4ccc(OC(C)C)cc4)CC3)ncnc2cc1OCCCN1CCCCC1	8.91µM*	?
COC(=O)C(O)C(O)(CCC(C)C)C(=O)OC1C(OC)=CC23CCCN2CCc2cc4c(cc2C13)OCO4 (configuration not stated)	0.004µM*	0.126µM*
CCCCOc1ccc(C(=O)CCN2CCCCC2)cc1	?	-8.9%
CCCCN1CCC[C@H]1CNC(=O)c1cc(C#N)c2ccccc2c1OC	10µM*	?
CCOC(=O)CN1C(=O)[C@]2(O[C@H](COc3ccccc3)CC3=C2CCC3)c2ccccc21	30.2%[8.59 µM]	-14.7%[8.59 µM]
CC1(C)CN(CCc2ccccc2)C(=O)[C@@H]1CC(=O)Nc1ccccc1	3.6%	20.0%
CCN1CCCC1CNC(=O)c1cnn(-c2nccc(-c3ccccc3OC)n2)c1-c1ccco1 (configuration not stated)	?	-3.9%
OC/C=C/c1ccccc1	7.8%	-13.1%
CC(Oc1cc(-n2cnc3ccc(OCC4CCN(C)CC4)cc32)sc1C(N)=O)c1ccccc1Cl (configuration not stated)	0.628µM*	.
CC(CCC(=O)OC[C@H]1O[C@H](C#Cc2ccccc2)C=C[C@H]1Oc1ccc(C)cc1)=NO[C@@H](C)c1cn([C@H](CO)Cc2ccccc2)nn1	8.5%[8.59 µM]	.
CC(CN(C)C)CN1c2ccccc2Sc2ccccc21 (configuration not stated)	11.2µM*	?
O=C1NC(=O)c2c1c1c3ccccc3[nH]c1c1[nH]c3ccccc3c21	?	-16.5%
CCCCCCCC(=O)OCC(O)CO (configuration not stated)	13.4%	0.5%
COc1cccc2c1C(=O)c1c(O)c3c(c(O)c1C2=O)C[C@@](O)(C(C)=O)C[C@@H]3O[C@H]1C[C@H](N)[C@H](O)[C@H](C)O1	?	35.5µM*!
CC(=O)Nc1cccc(-c2cc3c(c4c2ccn4C)C2CCC3C2)c1 (configuration not stated)	-9.3%	26.6%
CC(C)C[C@@H]1COc2cccc(F)c2S(=O)(=O)N1	15.5%	2.3%
CCOC(=O)[C@@H](C)N1[C@H](C)[C@H](c2ccccc2)Oc2cc(Br)ccc2S1(=O)=O	?	14.1µM*
CC(C)[C@@H](C)/C=C/[C@@H](C)[C@H]1CC[C@H]2/C(=C/C=C3\C[C@@H](O)CC[C@@H]3C)CCC[C@]12C	12.7%	22.4µM*
CCCCn1c(C)cc2c(c1=O)[C@H]1O[C@](c3ccsc3)(Cc3cc(OC)c(OC)cc31)O2	?	4.3%[8.59 µM]
OC[C@H]1O[C@@H](n2cnc3c(=S)nc[nH]c32)[C@H](O)[C@@H]1O	7.94µM*	6.31µM*
CC[C@H](C)[C@@H](C(=O)OC)N1Cc2ccccc2Oc2cc(Br)ccc2S1(=O)=O	-25.9%	3.6%
O[C@H]1CN(Cc2cccs2)[C@@H](c2ccccc2)C[C@H]1n1cc(-c2ccc(F)cc2)nn1	-27.6%	-13.6%
CCN1CCCC1CNC(=O)c1cc(S(N)(=O)=O)ccc1OC (configuration not stated)	3.4%	16.6%
SMILES	MARV entry inh	Lassa entry
COc1ccc(COC(=O)NN=C2C[C@@H](O)[C@@H](O)[C@@H]3[C@H]4C(=O)N(C5CCCCC5)C(=O)[C@@H]4CC[C@@H]23)cc1	-28.7%[8.59 µM]	.
COc1cc(C(CC2=C(c3ccccc3)Cc3ccccc32)NC(=O)C(F)(F)F)cc(OC)c1OC (configuration not stated)	8.2%[8.59 µM]	21.0%[8.59 µM]
CN(C)c1ccc(C(=C2C=CC(=[N+](C)C)C=C2)c2ccc(N(C)C)cc2)cc1	1.41µM*	1.78µM*
O[C@H]1C[C@H](c2ccccc2)N(Cc2cccs2)C[C@H]1n1cc(-c2ccc(F)cc2)nn1	?	-5.7%
O=S1(=O)[C@H]2C[C@H]3O[C@]2(CN1Cc1ccc(C(F)(F)F)cc1)[C@@H]1O[C@@H]13	3.6%	51.6%
COc1ccc(COc2cc(-c3cccc(OC)c3)nc3ccc(NC(=O)c4ccc(Cl)cc4)cc23)cc1	-18.2%	-29.1%
COC[C@H]1O[C@H](c2ccccc2)C=C[C@H]1OCc1cccc(Br)c1	-14.9%[8.59 µM]	22.4%[8.59 µM]
OCCCNCc1cc2ccc(F)cc2nc1N1CCN(c2cccc(Cl)c2)CC1	10µM*	?
CC#CCN1c2ccccc2[C@]23CCC(=O)N(CCCOC(C)C)C2=NC(C(=O)OC)=C(C(=O)OC)[C@H]13	-12.3%[8.59 µM]	10.6%[8.59 µM]
O=C1[C@@H]2[C@@H](C(=O)N1CC(O)COCc1ccccc1)[C@H]1C=C[C@@H]2C1 (some centres not stated)	7.0%	-22.1%
O=C(C[C@H]1C(=O)N(c2ccccc2)C[C@@H]1c1ccccc1)Nc1ccccc1	-13.8%	25.2%
FC(F)(F)c1cccc(-c2nn3ncccc3c2-c2ccnc(Nc3ccc4c(c3)OCCO4)n2)c1	3.97µM*	.
CC(=O)Nc1ccc(OCCOCCOc2ccc(NC(C)=O)cc2)cc1	4.5%	?
COc1cc2c(c(OC)c1OC)C1(c3ccccc3)CCCCCC1[C@@H]2NC(=O)C(F)(F)F (some centres not stated)	-15.2%[8.59 µM]	.
COCCN1C(=O)NC(c2cccc(F)c2)C(C(C)=O)=C1C (configuration not stated)	-6.0%[8.59 µM]	4.6%[8.59 µM]
NS(=O)(=O)c1ccc(N=Nc2c(O)[nH]c3ccc(C(=O)NCCc4cnc[nH]4)cc23)cc1	28.8%	?
C[n+]1ccc(/C=C/c2ccc3ccccc3c2)cc1	?	11.2µM*
CCOC(=O)N1CCC(=C2c3ccc(Cl)cc3CCc3cccnc32)CC1	-17.2%	31.6µM*!
c1cnn2ncc(-c3ccnc(Nc4ccc5c(c4)OCCO5)n3)c2c1	2.81µM*	.
CN1CCc2c(c3ccccc3n2Cc2ccccc2)C1	17.8µM*	?
C=C(C#Cc1ccc(OC)cc1)CCN1C=C(C(=O)OCC)C(c2ccccc2)NC1=O (configuration not stated)	6.4%[8.59 µM]	31.6%[8.59 µM]
CCOC(=O)c1c(C)n(C)c2ccc(O)cc12	5.7%	-4.0%
CC(=O)[C@@]12C3[C@@H](CCN3C(=O)N[C@H]1c1ccccc1)[C@H]2c1ccccc1 (some centres not stated)	20.6%[8.59 µM]	-4.4%[8.59 µM]
COc1ccc2c3c([nH]c2c1)C(C)=NCC3	?	-6.9%
CCN(CC)CCCCN1c2ccccc2Oc2ccc(Cl)cc21	6.31µM*	?
SMILES	MARV entry inh	Lassa entry
CCN1C(=O)[C@@H]2[C@H]3[C@H](O)[C@H](O)CC(=NO[C@@H](C)c4cc(-c5c(C)cc(C)cc5C)no4)[C@@H]3CC[C@H]2C1=O	-12.7%[8.59 µM]	-2.1%[8.59 µM]
CCCC1COC(Cn2cncn2)(c2ccc(Cl)cc2Cl)O1 (configuration not stated)	11.2µM*	12.6µM*
N#Cc1cccc(OCc2cn(CC(=O)c3ccc(O)cc3)nn2)c1	1.4%	-15.0%
CC#CC(=O)Nc1cc2c(Nc3ccc(F)c(Cl)c3)ncnc2cn1	-16.4%	-2.0%
O=C(NCc1nnc2n1CCN(Cc1cc(F)cc(F)c1)CC2)c1cccc(F)c1	5.01µM*	?
C#CCN1C(=O)[C@]2(OCCC=C[C@@H]2C)c2cc(OC)ccc21	9.1%[8.59 µM]	5.0%[8.59 µM]
O=C(NCC1CCC2(CCN(Cc3ccccc3O)CC2)O1)C1CCCO1 (configuration not stated)	-23.3%	-1.9%

From PubChem
